# Data from the supplement of paper PMC13380429.
# Assays:
# [1] = test system: Vero E6 infected with SARS-CoV-2; assay: morphology score (similarity to uninfected cells); higher = more like uninfected cells; settings: 24 h
# [2] = test system: Vero E6 infected with SARS-CoV-2; assay: SARS-CoV-2 infection rate relative to infected DMSO; higher = more infection, active = 60 or less; settings: 24 h
SMILES,morphology score [1],SARS-CoV-2 infection rate [2]
NS(=O)(=O)c1cc(C(=O)O)cc(N2CCCC2)c1Oc1ccccc1 [piretanide] (10 µM),0.0293,110% (inactive)
N#Cc1ccc(NCCNCC(=O)N2CCC[C@H]2C#N)nc1 (10 µM),-0.0945,114% (inactive)
NCCS(=O)(=O)O [taurine] (10 µM),0.19,94.5% (inactive)
CC(C)Cc1ccc(C(C)C(=O)O)cc1 (stereo not given) [ibuprofen] (10 µM),0.0447,108% (inactive)
CC1Oc2cc(cnc2N)-c2c(nn(C)c2C#N)CN(C)C(=O)c2ccc(F)cc21 (stereo not given) (0.833333 µM),0.32,81.5% (inactive)
CC1(C)Cc2c(-c3ccccc3)c(-c3ccc(Cl)cc3)c(CC(=O)O)n2C1 [licofelone] (10 µM),0.31,105% (inactive)
N=C(N)c1ccc(/C=C/c2ccc(C(=N)N)cc2O)cc1 [hydroxystilbamidine] (10 µM),0.115,109% (inactive)
CC(C)c1nc(CN(C)C(=O)N[C@H](C(=O)N[C@@H](Cc2ccccc2)C[C@H](O)[C@H](Cc2ccccc2)NC(=O)OCc2cncs2)C(C)C)cs1 [Ritonavir] (10 µM),0.0318,95% (inactive)
CCN(CCCCOC(=O)c1ccc(OC)c(OC)c1)C(C)Cc1ccc(OC)cc1 (stereo not given) [mebeverine] (10 µM),0.178,94.5% (inactive)
CC/C=C(\C(=O)N[C@@H]1C(=O)N2C(C(=O)OCOC(=O)C(C)(C)C)=C(COC(N)=O)CS[C@H]12)c1csc(N)n1 [cefcapene-pivoxil] (10 µM),-0.175,114% (inactive)
CCOC(=O)[C@H]1O[C@@H]1C(=O)N[C@@H](CC(C)C)C(=O)NCCC(C)C [aloxistatin] (10 µM),0.331,90% (inactive)
NC(=O)c1ccc(N(C(N)=O)c2c(F)cccc2F)nc1-c1ccc(F)cc1F (10 µM),-0.134,111% (inactive)
O=C(O)[C@@H]1C[C@@H](O)CN1 [L-hydroxyproline] (10 µM),0.203,101% (inactive)
COc1ccc(C2CC(c3ccccc3)=NN2c2ccc(S(N)(=O)=O)cc2)cc1 (stereo not given) (10 µM),0.152,87% (inactive)
NS(=O)(=O)c1cc2c(cc1Cl)NC(C1CC3C=CC1C3)NS2(=O)=O (stereo not given) [cyclothiazide] (10 µM),0.0121,106% (inactive)
Nc1ncnc2c1ncn2[C@@H]1O[C@H](COP(=O)(O)OP(=O)(O)OP(=O)(O)O)[C@@H](O)[C@H]1O (10 µM),-0.0072,99.5% (inactive)
CC(Oc1ccc(O)cc1)(P(=O)(O)O)P(=O)(O)O (10 µM),0.0418,107% (inactive)
NC(=O)N1CCC(CC(=O)N2CCC([C@H]3c4ncc(Br)cc4CCc4cc(Cl)cc(Br)c43)CC2)CC1 [lonafarnib] (10 µM),0.736,43.5% (active)
O=S(=O)(c1cccc2cnccc12)N1CCCNCC1 [fasudil] (10 µM),0.474,100% (inactive)
c1ccc2sc(SNC3CCCCC3)nc2c1 [N-cyclohexyl-2-benzothiazolesulfenamide] (10 µM),-0.00896,106% (inactive)
C[C@@H]1C[C@H]2[C@@H]3C[C@H](F)C4=CC(=O)C=C[C@]4(C)[C@@]3(F)[C@@H](O)C[C@]2(C)[C@@]1(O)C(=O)CO [flumethasone] (10 µM),-0.0494,110% (inactive)
N[C@@H](C[C@@H](F)C(=O)O)C(=O)O (10 µM),0.0323,110% (inactive)
CN1C(=O)N(c2cc(Cl)cc(Cl)c2)C(=O)[C@@]1(C)Cc1ccc(Br)cc1 (10 µM),0.25,96.5% (inactive)
O=S(=O)(N[C@H](CO)C(C(F)(F)F)C(F)(F)F)c1ccc(Cl)s1 [begacestat] (10 µM),0.00774,98% (inactive)
COC(=O)[C@H](Cc1cccc(C(=N)N)c1)[C@@H](C)NC(=O)c1ccc(-c2cc[n+]([O-])cc2)cc1 [otamixaban] (10 µM),-0.0764,100% (inactive)
CC[C@@]1(O)C(=O)OCc2c1cc1n(c2=O)Cc2cc3ccccc3nc2-1 [camptothecin] (0.833333 µM),-0.218,114% (inactive)
C[C@@H](NCc1cc(Br)cc2nc(O)c(O)nc12)P(=O)(O)O (10 µM),0.0389,101% (inactive)
CC1(C)C(=O)N(CCN2CCC(C(=O)c3ccc(F)cc3)CC2)c2ccccc21 (10 µM),-0.158,110% (inactive)
CN1CCN(C(=O)c2nc3ccc(Cl)cc3[nH]2)CC1 (10 µM),0.119,108% (inactive)
CC(C)(O)C(=O)N1CCN(c2ccc(C(F)(F)F)c(C3=C(c4c[nH]c5ccccc45)C(=O)NC3=O)c2)CC1 (0.833333 µM),-0.201,108% (inactive)
